Results on 27 molecules are retold here after PubChem BioAssay (Tox21).

Test [1] concerns the target Estrogen receptor (Homo sapiens) (UniProt P03372). Briefly: qHTS assay to identify small molecule antagonists of the estrogen receptor alpha (ER-alpha) signaling pathway (AID 743069; active means well fitted curve in the direction sought with a large enough effect in the signal ratio in the repeat runs, not every such curve was filed as active; inconclusive means weak or mixed curves, or effect the other way; inactive means no such curve, though single readings can be large or run the other way; the % refers to the signal ratio). As to conditions: HEK293 ER-alpha-UAS-bla, beta-lactamase ratio, antagonist mode; series mostly up to 69.4 µM. In short, it runs like this: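 HEK293 ER-alpha-UAS-bla GripTite cells, held overnight in 2% charcoal-stripped FBS, 5,000 cells/well, preincubated 4 h, then compound plus 17beta-estradiol for 18 h at 37C. Beta-lactamase read by LiveBLAzer B/G FRET substrate, 2 h at room temperature.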
Background: In qHTS, concentration-response curves come from the screen itself.

The nature of test [2]: qHTS assay to identify small molecule antagonists of the estrogen receptor alpha (ER-alpha) signaling pathway - cell viability counter screen (AID 743074).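 Further: HEK293 cells carrying ER-alpha-UAS-bla reporter stimulated with 17beta-estradiol; nearly all actives have a fitted effect of over 45% in size.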 As to conditions: ERalpha-bla HEK293 viability, CellTiter-Glo luminescence, 18 h; series mostly up to 69.4 µM.
Test [3] addresses Estrogen receptor (Homo sapiens) (UniProt P03372). Briefly: qHTS assay to identify small molecule agonists of the estrogen receptor alpha (ER-alpha) signaling pathway (AID 743075). Further: potency means the concentration at half of the fitted maximal effect. The conditions noted are these: HEK293 ER-alpha-UAS-bla, beta-lactamase FRET ratio, 18 h; series mostly up to 70.1 µM.
The target is the same in test [4]. In words: qHTS assay to identify small molecule agonists of the estrogen receptor alpha (ER-alpha) signaling pathway using the BG1 cell line (AID 743079; active means well fitted curve in the direction sought with a large enough effect in the repeat runs; inconclusive means weak or mixed curves; inactive means no such curve, though single readings can be large; an effect the other way counts as inactive or inconclusive; further: nearly all actives have a fitted effect of over 20% in size; further: potency means the concentration at half of the fitted maximal effect). The conditions noted are these: BG1Luc4E2 cells, ERE-luciferase agonist, 22 h; activation: at 70.3 µM (top of the series).
Test [5] can be described thus: qHTS assay to identify small molecule antagonists of the estrogen receptor alpha (ER-alpha) signaling pathway using the BG1 cell line (AID 743080).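 Further: BG1 cells stimulated with 17beta-estradiol alongside compound; nearly all actives have a fitted effect of over 25% in size.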 Further: potency means the concentration at half of the fitted maximal effect. As to conditions: BG1Luc4E2 ERE-luciferase antagonist mode, luminescence; series mostly up to 70.3 µM. In short, it runs like this: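 Seeding, 24 h rest, compound transfer from DMSO, 17beta-estradiol addition, 21.5 h incubation, CellTiter-Fluor (30 min, 37 C), then ONE-Glo (30 min, room temperature): this sequence was run on BG1-Luc-4E2 reporter cells.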

Test [6] is described as follows: qHTS assay to identify small molecule antagonists of the estrogen receptor alpha (ER-alpha) signaling pathway using the BG1 cell line - cell viability counter screen (AID 743081; active means well fitted curve in the direction sought with a large enough effect in the repeat runs; inconclusive means weak or mixed curves; inactive means no such curve, though single readings can be large; an effect the other way counts as inactive or inconclusive;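 further: compound given together with 17beta-estradiol as the ER stimulus; nearly all actives have a fitted effect of over 45% in size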; further: potency means the concentration at half of the fitted maximal effect). As to conditions: BG1Luc4E2 viability, CellTiter-Fluor, 22 h; series mostly up to 70.3 µM.
For test [7], the target named is Aromatase (Homo sapiens) (UniProt P11511). In words: qHTS assay to identify aromatase inhibitors (AID 743083; active means well fitted curve in the direction sought with a large enough effect in the repeat runs; inconclusive means weak or mixed curves; inactive means no such curve, though single readings can be large; an effect the other way counts as inactive or inconclusive; further: nearly all actives have a fitted effect of over 55% in size). As to conditions: MCF-7 aro ERE, testosterone-driven ERE luciferase, 24 h; series mostly up to 70.3 µM.
Sequence of Aromatase (Homo sapiens) (P11511 whole entry, looked up): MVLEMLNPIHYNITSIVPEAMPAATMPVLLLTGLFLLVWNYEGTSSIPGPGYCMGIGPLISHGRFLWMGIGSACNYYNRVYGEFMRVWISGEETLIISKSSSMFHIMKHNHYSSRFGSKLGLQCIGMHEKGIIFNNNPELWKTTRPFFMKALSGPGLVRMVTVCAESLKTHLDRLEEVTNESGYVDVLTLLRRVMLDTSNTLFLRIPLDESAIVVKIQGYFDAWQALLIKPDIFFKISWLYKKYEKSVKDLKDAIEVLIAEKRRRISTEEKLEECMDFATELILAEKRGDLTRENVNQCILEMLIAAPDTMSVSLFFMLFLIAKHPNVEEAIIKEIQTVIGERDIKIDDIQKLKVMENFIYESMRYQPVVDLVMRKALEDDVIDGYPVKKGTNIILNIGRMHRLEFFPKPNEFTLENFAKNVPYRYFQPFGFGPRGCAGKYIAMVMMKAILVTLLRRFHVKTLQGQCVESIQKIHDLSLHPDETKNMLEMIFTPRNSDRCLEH
The test system of test [8] is thyroid hormone receptor (rat, GH3 cells). Briefly: qHTS assay to identify small molecule agonists of the thyroid receptor (TR) signaling pathway (AID 743066). The conditions noted are these: GH3.TRE-Luc cells, TR agonist luciferase, 24 h; series mostly up to 83.9 µM.
Test [9] in a line: qHTS assay to identify small molecule antagonists of the thyroid receptor (TR) signaling pathway (AID 743065; active means well fitted curve in the direction sought with a large enough effect in the repeat runs; inconclusive means weak or mixed curves; inactive means no such curve, though single readings can be large; an effect the other way counts as inactive or inconclusive; further: potency means the concentration at half of the fitted maximal effect; nearly all actives have a fitted effect of over 55% in size). As to conditions: GH3.TRE-Luc, T3-stimulated luciferase inhibition, 23.5 h; series mostly up to 70.3 µM. Summed up: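 GH3.TRE-Luc rat pituitary cells (two TREs driving luciferase) were dosed with compound, then stimulated with 1 nM T3 (final) for 23.5 h at 37 C. ONE-Glo luminescence was the read-out, with CellTiter-Fluor fluorescence as the cytotoxicity counter-screen.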

Calls of active or inactive are those of the source. Unless noted, the call rests on the fitted dose curve. Positions of bridges follow the written chain, without caps; N, C: chain ends. Non-standard residues stand in square brackets, D forms with d. Residues, ends and D or L forms follow the SMILES beside them. ξ: configuration not given here. *: point of attachment. d(aThr) = C[C@@H](O)[C@@H](N)C(=O)O; ξThr(3R) = C[C@@H](O)C(N)C(=O)O; X3 = CC[C@@H](C)CCCCC(=O)*; dDab = NCC[C@@H](N)C(=O)O

Sequence of Estrogen receptor (Homo sapiens) (P03372 whole entry, looked up): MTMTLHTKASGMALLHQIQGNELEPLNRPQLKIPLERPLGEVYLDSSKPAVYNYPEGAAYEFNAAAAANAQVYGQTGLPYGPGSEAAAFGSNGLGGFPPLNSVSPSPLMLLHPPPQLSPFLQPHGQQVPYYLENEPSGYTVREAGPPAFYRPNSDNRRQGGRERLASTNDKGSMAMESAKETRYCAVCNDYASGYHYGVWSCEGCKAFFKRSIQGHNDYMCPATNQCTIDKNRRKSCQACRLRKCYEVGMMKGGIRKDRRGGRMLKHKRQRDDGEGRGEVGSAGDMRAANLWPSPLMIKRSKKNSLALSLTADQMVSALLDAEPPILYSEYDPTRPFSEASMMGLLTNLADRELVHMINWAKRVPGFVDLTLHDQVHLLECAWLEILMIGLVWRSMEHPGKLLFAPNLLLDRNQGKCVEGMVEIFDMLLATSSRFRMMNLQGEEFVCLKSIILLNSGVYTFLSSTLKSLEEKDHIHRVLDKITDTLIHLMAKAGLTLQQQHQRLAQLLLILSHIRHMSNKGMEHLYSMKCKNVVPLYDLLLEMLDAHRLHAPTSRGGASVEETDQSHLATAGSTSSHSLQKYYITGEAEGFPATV

`NC[C@@H]1O[C@H](O[C@H]2[C@@H](O)[C@H](O[C@@H]3[C@@H](O)[C@H](N)C[C@H](N)[C@H]3O[C@H]3O[C@H](CN)[C@@H](O)[C@H](O)[C@H]3N)O[C@@H]2CO)[C@H](N)[C@@H](O)[C@@H]1O`: the Potency entry in test [1], in test [2], in test [3], in test [4], in test [5] and in test [6] was “inactive” throughout. For the same molecule, the Potency result in test [7] is “inactive”.
For `CC[C@@H](C)CCCCC(=O)N[C@H](CCN)C(=O)N[C@@H](C(=O)N[C@H](CCN)C(=O)N[C@@H]1CCNC(=O)C([C@@H](C)O)NC(=O)[C@@H](CCN)NC(=O)[C@@H](CCN)NC(=O)[C@@H](CC(C)C)NC(=O)[C@@H](Cc2ccccc2)NC(=O)[C@@H](CCN)NC1=O)[C@@H](C)O` (stereo partly drawn) (X3-[dDab][d(aThr)][dDab][dDab][dDab][dF][dL][dDab][dDab][ξThr(3R)]; lactam 4-C), the Potency result in test [8], in [2], in test [6] and in [7] was “inactive” throughout.
Regarding `CO[C@H]1C[C@@H]2CC[C@@H](C)[C@@](O)(O2)C(=O)C(=O)N2CCCC[C@H]2C(=O)O[C@H]([C@H](C)C[C@@H]2CC[C@@H](OC(=O)C(C)(CO)CO)[C@H](OC)C2)CC(=O)[C@H](C)/C=C(\C)[C@@H](O)[C@@H](OC)C(=O)[C@H](C)C[C@H](C)/C=C/C=C/C=C/1C`, the Potency result in test [1], in test [2], in test [3], in test [5], in [6] and in test [7] was “inactive” each time. Moreover, the Potency in test [4] was 23.7 µM (active).
With `O=C(COc1ccc(Cl)cc1)OCCNC12CC3CC(CC(C3)C1)C2`, the Potency entry in test [1], in test [2], in test [3], in test [4], in [5] and in test [6] was “inactive” each time. Also, the Potency entry in test [7] is “inactive”.
Turning to `CN1CCc2c(c3ccccc3n2Cc2ccccc2)C1`, the Potency result in test [8], in test [6] and in test [7] was “inactive” in each case.
As to `N#CC(c1ccc(Cl)cc1)c1c(Cl)cc(-n2ncc(=O)[nH]c2=O)cc1Cl` (stereo not drawn), in test [9], the Potency is 3.76 µM (active). In addition, the Potency entry in test [3], in [4], in test [6] and in test [7] was “inactive” each time.
`CN1C(=O)CN2CCc3ccccc3C2c2cc(Cl)ccc21` (stereo not drawn): the Potency entry in test [1], in test [2], in test [3], in test [4], in test [6] and in [7] was “inactive” throughout. In addition, the Potency in test [5] was 21.1 µM (active).
For the molecule `COc1ccc(CCNCC(O)COc2cccc(C)c2)cc1OC` (stereo not drawn), the Potency entry in test [8], in test [1], in test [2], in [3], in [4] and in test [5] was “inactive” throughout. Moreover, the Potency entry in [6] and in test [7] was “inactive” in each case.
With `COc1ccc(CCNC[C@H](O)c2ccc(O)cc2)cc1OC`, the Potency result in test [1], in test [2], in test [3], in [4], in test [5] and in test [6] was “inactive” each time. Besides, in test [7], the Potency result was “inactive”.
For the molecule `CCCCC(=O)N(Cc1ccc(-c2ccccc2-c2nn[nH]n2)cc1)[C@@H](C(=O)O)C(C)C`, the Potency entry in test [1], in test [2], in test [3], in [4], in [5] and in test [6] was “inactive” in each case. Further, the Potency entry in test [7] was “inactive”.
Consider `CC(=C\c1ccccc1)/C=C1/SC(=S)N(CC(=O)O)C1=O`, for which the Potency entry in test [8], in test [1], in test [2], in [3], in test [4] and in test [7] was “inactive” throughout. Besides, the Potency in test [6] was 29.8 µM (active).
Turning to `CNC(C)CCC=C(C)C` (stereo not drawn), the Potency entry in test [8], in [6] and in test [7] was “inactive” each time.
For the molecule `CCCCCCCCCCCCCCCC(=O)O[C@@H]1CC(C)=C(/C=C/C(C)=C/C=C/C(C)=C/C=C/C=C(C)/C=C/C=C(C)/C=C/C2=C(C)C[C@@H](OC(=O)CCCCCCCCCCCCCCC)CC2(C)C)C(C)(C)C1`, the Potency entry in test [8], in test [2], in [3], in test [4], in test [5] and in test [6] was “inactive” each time. Also, in test [7], the Potency entry was “inactive”.
As for `Oc1cc(O)cc(O)c1`, the Potency result in test [8], in [2], in test [6] and in test [7] was “inactive” throughout.
For the molecule `CCCCC/C=C\C/C=C\C/C=C\CCCCC(=O)O`, the Potency entry in test [8], in test [2], in [6] and in test [7] was “inactive” in each case.
For the molecule `O=C(Nc1ccc(/C=C/c2ccc(NC(=O)c3cc(S(=O)(=O)O)c4cccnc4c3O)cc2S(=O)(=O)O)c(S(=O)(=O)O)c1)c1cc(S(=O)(=O)O)c2cccnc2c1O`, the Potency result in test [8], in [1], in [2], in test [3], in test [4] and in test [5] was “inactive” in each case. In addition, the Potency entry in [6] and in test [7] was “inactive” throughout.
Take `O=C(CCCN1CCC(C(=O)c2ccc(F)cc2)CC1)c1ccc(F)cc1`: the Potency result in test [8], in [1], in test [2], in [3], in test [4] and in [5] was “inactive” in each case. The Potency result in [6] and in test [7] was “inactive” in each case.
Take `C[C@]12CCC(=O)C[C@@H]1CC[C@@H]1[C@@H]2CC[C@]2(C)C=CC[C@@H]12`: the Potency entry in test [8], in [2], in [5], in test [6] and in test [7] was “inactive” each time. Besides, the Potency in test [3] is 8.49 µM [inconclusive] (active); in test [4], 11.9 µM (active).
For the molecule `CN1CCC(OC(=O)C(Oc2ccc(Cl)cc2)Oc2ccc(Cl)cc2)CC1`, the Potency result in test [8], in [1], in test [2], in [3], in test [4] and in test [5] was “inactive” each time. The Potency result in [6] and in [7] was “inactive” in each case.
With `CN(C)CCOc1ccccc1Cc1ccccc1` (tested in a mixture with another compound), the Potency entry in [8], in [2], in test [6] and in test [7] was “inactive” in each case.
Regarding `CC[C@@H]1/C=C(\C)C[C@H](C)C[C@H](OC)[C@H]2O[C@@](O)(C(=O)C(=O)N3CCCC[C@H]3C(=O)O[C@H](/C(C)=C/[C@@H]3CC[C@@H](Cl)[C@H](OC)C3)[C@H](C)[C@@H](O)CC1=O)[C@H](C)C[C@@H]2OC`, the Potency entry in [8], in test [2], in test [6] and in test [7] was “inactive” in each case.
As to `CCCCCCCCCCCC(=O)N(CCO)CCO`, the Potency entry in [8], in test [2], in [3], in [4], in test [5] and in [6] was “inactive” each time. In addition, in test [7], the Potency entry is “inactive”.
For the molecule `N=C(N)c1ccc(OCCCOc2ccc(C(=N)N)cc2Br)c(Br)c1`, in [8], the Potency entry was “inactive”.
`CC(NNC(=O)c1ccccc1)c1ccccc1` (stereo not drawn): the Potency result in test [2], in [6] and in [7] was “inactive” each time.
As for `CCCCC(F)(F)[C@@]1(O)CC[C@H]2[C@@H](CC(=O)[C@@H]2CCCCCCC(=O)O)O1`, the Potency result in test [2], in test [4], in test [5] and in [6] was “inactive” throughout.
Take `CCOC(=O)CCC(=O)O[C@H]1[C@H](O[C@@H]2[C@@H](C)[C@H](O[C@H]3C[C@@](C)(OC)[C@@H](O)[C@H](C)O3)[C@@H](C)C(=O)O[C@H](CC)[C@@](C)(O)[C@H](O)[C@@H](C)C(=O)[C@H](C)C[C@@]2(C)O)O[C@H](C)C[C@@H]1N(C)C`: the Potency result in test [1], in test [2], in [3], in test [4], in [5] and in test [7] was “inactive” throughout.
On to `CN1CC(O)c2cc(N=NC(N)=O)c(O)cc21` (stereo not drawn), for which the Potency entry in test [2], in test [3], in [4], in [5], in test [6] and in test [7] was “inactive” each time.
